Measurements as given in PubChem BioAssay (NCI).
This is part of a sample that, as a whole, favours compounds with a hit. Of some 79,000 tested, about 15% had one in any assay. Rule as the data show it: active = growth inhibition above about 70%; inactive = the rest.

How the values were obtained:
[1] = NCI Yeast Anticancer Drug Screen. Data for the rad50 strain (AID 155);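 also: 0% = growth of vehicle-only cultures of the same strain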; settings: S. cerevisiae rad50 strain growth inhibition; at 50.0 µM; stronger effect = higher value
Outline: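 Yeast carrying a defined DNA repair defect were exposed to test compounds, and growth was compared with vehicle-treated controls to give percent inhibition.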

[2] = NCI Yeast Anticancer Drug Screen. Data for the mec2-1 strain (AID 157); settings: S. cerevisiae mec2-1 strain, at 50.0 µM, stronger effect = higher value
Outline: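 Readout is yeast growth inhibition, normalised to vehicle-treated controls, in the mec2-1 strain exposed to compound.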

[3] = NCI Yeast Anticancer Drug Screen. Data for the sgs1 mgt1 strain (AID 161);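 also: 0% = growth of cultures given vehicle only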; settings: S. cerevisiae sgs1 mgt1 strain, at 50.0 µM, stronger effect = higher value
Outline: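 Percent growth inhibition was derived by comparing compound-exposed mutant yeast with vehicle-exposed cultures. The strain carries alterations in DNA damage repair.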

[4] = NCI Yeast Anticancer Drug Screen. Data for the cln2 rad14 strain (AID 165);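 also: 0% = growth equal to vehicle treated cultures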; settings: S. cerevisiae cln2 rad14 strain, at 50.0 µM, stronger effect = higher value
Outline: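 Relative to vehicle controls, growth inhibition of compound-treated cln2 rad14 yeast was recorded.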

[5] = NCI Yeast Anticancer Drug Screen. Data for the bub3 strain (AID 167); settings: S. cerevisiae bub3 mutant strain, at 50.0 µM, stronger effect = higher value
Outline: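 Compounds were applied to a genetically altered yeast strain carrying a cell-cycle control defect. Growth inhibition was scored against vehicle-treated controls.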

[6] = NCI Yeast Anticancer Drug Screen. Data for the mlh1 rad18 strain (AID 175); settings: S. cerevisiae mlh1 rad18 strain growth inhibition; at 50.0 µM; stronger effect = higher value
Outline: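 Test agents were incubated with a yeast strain of defined genotype (DNA damage repair defect). Inhibition of growth was derived by comparison with vehicle-exposed cultures.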

Measured: growth inhibition

Clc1nc2ccccc2c2ccccc12
inactive: [1] 36.5% | [2] -3.6% | [3] -4% | [4] 29.5% | [5] -13.2% | [6] 4.5%

CC(NC(=O)c1ccc(C(C[N+](=O)[O-])SCCC(=O)O)cc1)C(=O)O (stereo not given)
inactive: [1] 18.9% | [2] 7.2% | [3] 26.2% | [4] 5.55% | [5] -15.9% | [6] 1.2%

O=C(O)c1cc(C(=O)O)nc(C(=O)O)c1
inactive: [1] -23.9% | [2] -12.1% | [3] -16.1% | [4] -29.9% | [5] 5.7% | [6] -0.6%

CCC(CC)C(=O)NC
inactive: [1] -4.25% | [2] -5.2% | [3] -3.5% | [4] 2.2% | [5] -0.85% | [6] -1.8%

Clc1ccc(N=C(Oc2ccc(Cl)cc2)c2ccccc2)cc1
inactive: [1] 4.95% | [2] 7.35% | [3] -4.85% | [4] -12.4% | [5] 0.25% | [6] 3.6%

CC(=O)Nc1c([N+](=O)[O-])cc(C2CCCCC2)cc1[N+](=O)[O-]
inactive: [1] -8.05% | [2] -7.25% | [3] 4.25% | [4] -34.5% | [5] 23.2% | [6] -9.85%

CNS(=O)(=O)c1c(C)cccc1CC(=O)c1ccccc1
inactive: [1] -4.3% | [2] 0.65% | [3] 12.2% | [4] -12.8% | [5] 14.8% | [6] -8.2%

CCCCc1ccc2[n+](c1)C(C(=O)OCC)=PC2 (stereo not given)
inactive: [1] -18.1% | [2] -36.8% | [3] -21.4% | [4] -18.9% | [5] -19.9% | [6] -11.9%

O=c1/c(=C/c2ccc3c(c2)OCO3)sc2nnc(-c3ccco3)n12
inactive: [1] 1.85% | [2] -30.1% | [3] 17.9% | [4] 20.6% | [5] -19.9% | [6] -3.35%

CC(C)CCCC(C)C1CCC2C3CCC4CC(O)C5(CC4(C)C3CCC12C)SCCS5 (stereo not given)
inactive: [1] 41% | [2] 10.9% | [3] 15.1% | [4] 18.4% | [5] -6.35% | [6] 18.4%

CCOC(=O)C(Cc1cc(C)c(O)c(I)c1)NC(C)=O (stereo not given)
inactive: [1] -18.4% | [2] -1.1% | [3] -11.2% | [4] 4.2% | [5] 5.85% | [6] -5.85%

CC[N+](CC)(CC)CC(=O)c1ccc(Br)cc1
inactive: [1] 18.7% | [2] 12.7% | [3] 13.1% | [4] -0.35% | [5] 25% | [6] 8.2%

COC(=O)c1ccccc1N=NNc1ccc(C)c(Cl)c1
inactive: [1] 36.2% | [2] 0.55% | [3] -1.2% | [4] -11.4% | [5] 5.7% | [6] 5.15%

COC(=O)C1(C(=O)OC)C/C(C)=C(/C)SCCCS1
inactive: [1] -12.7% | [2] -5.6% | [3] -14.8% | [4] 19.9% | [5] -23.1% | [6] -26.4%

Cn1c(=O)c2c(nc(OCC[N+](C)(C)C)n2C)n(C)c1=O
inactive: [1] 5% | [2] 11.8% | [3] -0.25% | [4] 33.4% | [5] 1.85% | [6] 2.45%

C=C(Cl)COc1ccc(-c2ccccc2)cc1
inactive: [1] 28.4% | [2] 6.9% | [3] 16.5% | [4] -2.7% | [5] -8.55% | [6] 1.2%

O=C(O)c1ccccc1C(=O)OC1CC2C=CC1C21CC1 (stereo not given)
inactive: [1] -12.2% | [2] -13.2% | [3] -15.3% | [4] -1.9% | [5] -6.2% | [6] -9.75%

Cc1onc(-c2ccccc2)c1NC(=O)OCc1ccc(-c2cc(C(F)(F)F)cc(C(F)(F)F)c2)o1
inactive: [1] -0.4% | [2] -14.9% | [3] -2.65% | [4] 9.7% | [5] 4.4% | [6] 11.8%

CCC(C)NC(=O)c1cccc2c1-c1ccccc1C2=O (stereo not given)
inactive: [1] -0.05% | [2] -5.15% | [3] 0.35% | [4] 1.4% | [5] 25.2% | [6] 14.4%

CN1C(CC(=O)c2ccccc2)CCCC1CC(O)c1ccccc1 (stereo not given)
inactive: [1] 13.9% | [2] 2.25% | [3] 25.4% | [4] 40.4% | [5] -2.4% | [6] 36.1%

CCOC(=O)/C(Cc1cnc2ccccc2n1)=N\O
inactive: [1] -1% | [2] -4.4% | [3] -8.95% | [4] -52.5% | [5] 5.7% | [6] -24.9%

COc1ccc2c(c1)Cc1cc(N=[N+]([O-])c3ccc4c(c3)Cc3cc(OC)ccc3-4)ccc1-2
inactive: [1] 8.65% | [2] 1.35% | [3] -17.9% | [4] -80% | [5] 47.5% | [6] 9.85%

OCCCNCc1ccncc1
inactive: [1] 22.8% | [2] -15.8% | [3] -14.6% | [4] 33.5% | [5] -16.2% | [6] -3.55%

Nc1nc(-c2ccccc2)cc2ccccc12
inactive: [1] 0.55% | [2] -12.7% | [3] 1.65% | [4] -18.7% | [5] -13.2% | [6] 18.1%

Nc1ccc(-c2c[nH]c(=O)c([N+](=O)[O-])c2)cc1
inactive: [1] 3.5% | [2] -6.05% | [3] -1.35% | [4] -28.5% | [5] 3.5% | [6] -6.4%

C#CC1(O)CCC2[C@@H]3CCc4cc(Oc5nc(F)nc(-c6c7ccccc7cn6C)n5)ccc4C3CC[C@@]21C (stereo not given in full)
inactive: [1] 37.5% | [2] 25.3% | [3] 1.4% | [4] 5.05% | [5] 32.6% | [6] 42.8%

Cc1nc(N)nc2ccccc12
inactive: [1] 3.15% | [2] -25.3% | [3] -16% | [4] -5.8% | [5] -7.9% | [6] -16.1%

CCc1ccc(/C(C#N)=C/c2cccc3ccccc23)cc1
inactive: [1] 2.45% | [2] -11.1% | [3] -0.6% | [4] -1.9% | [5] 4.05% | [6] -5.25%

CC(CCl)NC(=O)Nc1cccc2c1CCCC2 (stereo not given)
inactive: [1] -12.5% | [2] 0.3% | [3] -3.9% | [4] -36% | [5] -2.6% | [6] 18.8%

CN(CN(C)/N=C/c1ccc(Cl)cc1)/N=C/c1ccc(Cl)cc1
inactive: [1] 1.05% | [2] 11.6% | [3] 7.95% | [4] 12.8% | [5] -4.8% | [6] 10.1%

Cc1cc(C)cc(C(=O)NCc2ccc[n+]([O-])c2)c1
inactive: [1] -10.3% | [2] -5.6% | [3] -6.35% | [4] -11.9% | [5] 0.4% | [6] 17.6%

CCOC(=O)C(C(=O)OCC)=C(C)C
inactive: [1] -9.9% | [2] -32% | [3] -12.2% | [4] -3.1% | [5] -26.1% | [6] -37.3%

COc1ccc(/C=C\c2cccc(Cl)c2)cc1
inactive: [1] 21.6% | [2] -25.1% | [3] 3.3% | [4] -8.95% | [5] -13.3% | [6] 6.4%

OC1CCCC1c1ccccc1 (stereo not given)
inactive: [1] 6.4% | [2] -24.4% | [3] -11.9% | [4] -7.55% | [5] -3.7% | [6] 4.45%

c1cc(N2CCOCC2)ccc1Cc1ccc(N2CCOCC2)cc1
inactive: [1] -13.2% | [2] 0.9% | [3] -4.1% | [4] 0.45% | [5] -17.6% | [6] -13.1%

COc1ccc(-c2onc(-c3ccc([N+](=O)[O-])cc3)c2C2=NCCCN2)cc1
inactive: [1] 0.45% | [2] -6.65% | [3] -10.3% | [4] 12.7% | [5] -1.95% | [6] -20.3%

Cc1cc(C(=O)O)c2c([nH]1)c(C)cc1nc3ccccc3c12
inactive: [1] 12.6% | [2] 5.65% | [3] -10% | [4] 12.1% | [5] 4.95% | [6] -19.2%

O=C(O)[Si](c1ccccc1)(c1ccccc1)c1ccccc1
inactive: [1] 43.7% | [2] 25.9% | [3] 39.6% | [4] 4.8% | [5] 20.1% | [6] 48.1%

CN(C)CCCSc1n[nH]c(=O)[nH]c1=O
inactive: [1] 6.4% | [2] 2.5% | [3] -11.3% | [4] -19.7% | [5] 1.6% | [6] -10.1%

CCOC(=O)c1c(O)c(Cc2ccccc2)c(=O)n2c1[nH]c1cc(C)c(C)cc12
inactive: [1] 26.6% | [2] 26.2% | [3] 12.2% | [4] 15.5% | [5] -0.95% | [6] -1%
